SMILES strings stand for the structures. The whole screen tested about 48,000 compounds, of which about 13,000 (27%) showed an effect of 50% or more. The list shows a part of the results.

The experiment has as its system Wolbachia pipientis. Nature of the experiment: Anti-Wolbachia Cell-Based Screen. Type of experiment: functional. Details: scale not given: in the data most compounds retested in dose-response had high values. Conditions: 5 µM.
With `COCCC(=O)N1CCN(CC2CC2)c2ncccc2C1`, the “Percent Effect” value worked out at -45.17%. In the case of `CC(C)(C)OC(=O)NC1(c2noc(-c3ccoc3)n2)CCC1` it was -12.02%. In the case of `CCn1ccnc1CN1CCC(N(C)Cc2ncc(C)o2)C1` (stereo unspecified) it was -2.074%; in that of `COC(=O)c1ccoc1CN(C)CC(=O)NC1CCS(=O)(=O)C1` (stereo unspecified), 105.9%. In the case of `CCc1cc(N2C[C@H](C3CC3)[C@@H](N)C2)nc(N2CCOCC2)n1` it was -5.197%; in that of `Cc1cccc2c(CCNC(=O)NCCC[S+](C)[O-])c[nH]c12` (stereo unspecified), 21.8%; in that of `O=C(NCc1ccncc1)c1ccc(Cl)cc1F`, 1.231%.

Take `O=C(CCN1CCCCC1)N1CCC(Cc2ccc(CO)cc2)C1` (stereo unspecified): the “Percent Effect” value is given as -4.228%. To `CCNc1cc2c(nn1)CCN(C(=O)c1ccc(-n3cccn3)nc1)C2` belongs 97.41%; to `O=C(CCc1cccs1)N1CCc2[nH]nc(COc3ccccc3)c2C1`, 98.05%. In the case of `Cc1nc(C)n(CC2CCCCN2CCC(=O)Nc2cc(C)on2)n1` (stereo unspecified) it was 5.676%; in that of `COc1cccc(CN2CCC3(CC(Nc4ccncn4)C3)C2)c1F` (stereo unspecified), 97.57%. In the case of `O=C(NCc1ccco1)[C@H]1C[C@@H]2CCN(c3cccc(F)c3)C[C@H]2O1.O=C(O)C(F)(F)F` it was 104.2%.

As for `CCc1[nH]ncc1C(=O)N1CCN(c2nccc(OC)n2)CC1`, the “Percent Effect” value is -7.097%. To `N#Cc1cccc(OCC(=O)N(Cc2ccncc2)C2CC2)c1` belongs -1.497%; to `Cc1nc(CN(C)C2CCN(CC(=O)N(C)CCC#N)C2)no1` (stereo unspecified), -8.122%; to `CSCc1noc(C2CCC(=O)N(CCCN3CCCC3=O)C2)n1` (stereo unspecified), -15.49%. To `CCCN1C(=O)C2(CCCCC2)NC1c1c[nH]nc1-c1cccnc1` (stereo unspecified) belongs -6.37%. On to `CCc1cnc(NCCS(=O)(=O)CC(C)C)nc1`, for which the “Percent Effect” value is listed as -2.356%.

As to `COc1c(CNC2CCCOc3ccc(F)cc32)c(C)nn1C.Cl` (stereo unspecified), the “Percent Effect” value is -15.22%. In the case of `Cc1ncc(CO)c(CN2CCCC2c2nc3c(C)cccc3[nH]2)c1O` (stereo unspecified) it was 7.788%. In the case of `c1nc(N2CCCC2Cn2cncn2)c2ccsc2n1` (stereo unspecified) it was -0.0676%; in that of `Cc1ncc(CC(=O)N2CCCC(COc3ccc(F)cc3)C2)c(=O)[nH]1` (stereo unspecified), 33.2%.

Regarding `COCCN(C)C[C@@H]1CN(c2nnc(C(C)C)s2)C[C@@H]1CO`, the “Percent Effect” value is on record as 6.543%.

As for `c1cc(CCN2CCC(c3n[nH]c(C4CC4)n3)CC2)ccn1`, the “Percent Effect” value is on record as 9.327%. Regarding `CCCS(=O)(=O)N1CC[C@H]2O[C@H](c3nnc(C)o3)CC[C@H]21`, the “Percent Effect” value is -25.7%. To `CCc1nc(C2CCCN2C(=O)c2nccnc2N)no1` (stereo unspecified) belongs -19.66%; to `CC[C@@]1(O)CCN(C(=O)c2ccc(-c3cccc(F)c3)cc2)C[C@H]1O`, -0.249%; to `CN(Cc1ncc[nH]1)CC1CCOc2ccccc2C1` (stereo unspecified), 5.15%.

For `CC(=O)N1CCC(N[C@@H]2CC[C@@H]2NS(=O)(=O)c2cccnc2)CC1`, the “Percent Effect” value was -3.734%. To `Cc1cccc(N2CCOCC3(C2)CN(c2ccccc2)C(=O)CO3)n1.O=C(O)C(F)(F)F` (stereo unspecified) belongs 109.1%; to `CC(C)COC(C)C(=O)NCc1ccc(N(C)C)cc1` (stereo unspecified), -1.344%; to `Fc1ccc(CN2CCC3(CC2)CN(c2ccccn2)CCO3)cc1.O=C(O)C(F)(F)F.O=C(O)C(F)(F)F`, -6.002%. To `CN1C(=O)C(C)(C)COc2cc(NS(=O)(=O)c3ccccc3F)ccc21` belongs 192.1%.

With `CN(CCO)C[C@@H]1CN(C(=O)c2cccc(OC(F)F)c2)C[C@@H]1CO`, the “Percent Effect” value is 95.7%.

With `CC(=O)N1CC(C)CN(C(=O)c2cscn2)c2ccccc21` (stereo unspecified), the “Percent Effect” value is recorded as 95.98%. `Cc1cccc(CN2C(=O)CCC23CCN(c2ccccn2)CC3)n1.O=C(O)C(F)(F)F.O=C(O)C(F)(F)F`: the “Percent Effect” value was 98.24%. In the case of `CC(C)COC(=O)N1CCCN(C(=O)c2ccnc(N(C)C)c2)CC1` it was 6.425%; in that of `Cc1ccc2cc(CNCCCN3CCOCC3)c(=O)[nH]c2c1C`, 110.9%; in that of `CC(C)C(O)C1(CNC(=O)Nc2ccc(CN3CCOC3=O)cc2)CC1` (stereo unspecified), -15.4%. Regarding `CCC(C)(CC(=O)OC)NC(=O)c1ccc(C(C)=O)cc1` (stereo unspecified), the “Percent Effect” value is 5.798%. In the case of `CCN1CCOC(CNCc2ccc(OC)c(F)c2)C1` (stereo unspecified) it was -3.361%; in that of `Cc1cc(C)n(C2CCCN(C(=O)c3c(C)noc3C)C2)n1` (stereo unspecified), -7.23%. To `CCCc1ccc(CN2C[C@H]3C(=O)N(CC4CC4)C[C@@]3(C(=O)O)C2)o1` belongs -18.71%; to `CC1(C)[C@H](Cc2cc(CN3CCCCC3)on2)C[C@@H]1NC(=O)C1CC1`, 0.3573%. In the case of `COCCNC(=O)C1CCCN1S(=O)(=O)c1sc(=O)[nH]c1C` (stereo unspecified) it was -10.99%; in that of `Cc1ccc(OC2(C(=O)O)CCN(C/C=C/c3ccco3)CC2)c(C)n1`, -5.357%. For `COCC(O)CN(C)c1ccnc2cc(F)ccc12` (stereo unspecified), the “Percent Effect” value came out at 83.56%. In the case of `O=S1(=O)c2cnccc2OC(COc2ccccc2)CN1CC1CC1` (stereo unspecified) it was 96.1%; in that of `Cn1nc(CNC(=O)NCc2ccc(Cl)cc2)c2c1CCOC2`, -8.693%; in that of `CCn1ccc(NC(=O)CN2C(=O)C(C)(C)c3ccccc32)n1`, 112.9%.
